Test results published in ChEMBL document CHEMBL3433997, “St. Jude Leishmania screening dataset” (2016).
“And” between values parts separate entries of the source, which are not always exact repeats. Equal entries are not always repeated.

Assays:
Assay type in all cases: functional
[1] = target: Solute carrier family 2, facilitated glucose transporter member 1 (Homo sapiens) (UniProt P11166); assay: ST_JUDE_LEISH: Cytotoxicity at 2uM final concentration against transgenic Leishmania Mexicana promastigotes LmGLUT1 that are glucose transport deficient and complemented with the human glucose transporter GLUT1. Activity is measured by DNA content using SYBR green in vitro
[2] = target: Hexose transporter 1 (Plasmodium falciparum) (UniProt O97467); assay: ST_JUDE_LEISH: Cytotoxicity at 2uM final concentration against transgenic Leishmania Mexicana promastigotes LmPfHT that are glucose transport deficient and complemented with the Plasmodium falciparum hexose transporter. Activity is measured by DNA content using SYBR green in vitro
[3] = target: Glucose transporter (Leishmania mexicana) (UniProt O61059); assay: ST_JUDE_LEISH: Cytotoxicity at 2uM final concentration against transgenic Leishmania Mexicana promastigotes LmGT2 that are glucose transport deficient and complemented with the L. Mexicana glucose transporter 2. Activity is measured by DNA content using SYBR green in vitro

Sequence of Solute carrier family 2, facilitated glucose transporter member 1 (Homo sapiens) (P11166 whole entry): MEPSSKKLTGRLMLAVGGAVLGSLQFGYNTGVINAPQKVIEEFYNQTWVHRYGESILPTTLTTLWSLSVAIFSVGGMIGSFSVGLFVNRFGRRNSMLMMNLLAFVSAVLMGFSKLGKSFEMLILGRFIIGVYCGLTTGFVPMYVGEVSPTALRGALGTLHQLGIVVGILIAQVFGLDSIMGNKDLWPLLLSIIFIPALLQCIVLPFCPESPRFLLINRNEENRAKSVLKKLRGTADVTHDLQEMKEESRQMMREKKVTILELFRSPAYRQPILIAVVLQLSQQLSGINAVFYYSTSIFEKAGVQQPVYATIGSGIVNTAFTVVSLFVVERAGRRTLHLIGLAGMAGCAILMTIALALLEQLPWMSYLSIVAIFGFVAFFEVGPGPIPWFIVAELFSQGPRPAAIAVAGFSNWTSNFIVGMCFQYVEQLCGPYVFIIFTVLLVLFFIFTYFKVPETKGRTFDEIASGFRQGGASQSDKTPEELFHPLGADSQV

Compound: Cc1cc(C2CCN(CCCCNC(=O)c3ccc(NC(=O)c4ccc(Cl)cc4)cc3)CC2)c(C)cc1OCc1ccncc1
- inhibition [1]: 8.72%
- inhibition [2]: 7.09%
- inhibition [3]: 7.42%

Compound: C=CCOc1ccc(Cc2cnc(N)nc2N)cc1CCC
- inhibition [1]: 3.94%
- inhibition [2]: 4.62%
- inhibition [3]: 1.19%

Compound: COc1cc(F)c2ncc(Cl)c(CCN3CCC(NCc4ccc5c(n4)NC(=O)CO5)CC3)c2c1
- inhibition [1]: 3.28%
- inhibition [2]: 4.15%
- inhibition [3]: -1.5%

Compound: COC(=O)c1ccc(NC(=O)Nc2ccc(Cn3ncc(N4CCCNCC4)c(Cl)c3=O)cc2)cc1
- inhibition [1]: -0.9%
- inhibition [2]: 0.77%
- inhibition [3]: -0.5%

Compound: Cc1c(C(=O)N2CCc3cc4nccc(N5CCN6CCC[C@H]6C5)c4cc32)cnn1-c1ccc(C#N)cc1
- inhibition [1]: 3.57%
- inhibition [2]: 3.55%
- inhibition [3]: 2.9%

Compound: CN(C)S(=O)(=O)c1ccc(Nc2nc(NCCC3C=NC=N3)nc3cc[nH]c(=O)c23)cc1 (configuration not stated)
- inhibition [1]: 4.88%
- inhibition [2]: 5.35%
- inhibition [3]: 4.93%

Compound: CCC(CC)n1c(COC)cc2c3c(N)nc(N)nc3ccc21
- inhibition [1]: 33.6%
- inhibition [2]: 51.1%
- inhibition [3]: 37.3%

Compound: CCc1ccc(N2C(N)=NC(N)=NC2(C)C)cc1
- inhibition [1]: 0.74%
- inhibition [2]: 1.29%
- inhibition [3]: 2.09%

Compound: CCOC(=O)CC[C@@H](NC(=O)c1ccc(NCc2ccc3ccc4nc(C)[nH]c(=O)c4c3c2)cc1F)C(=O)N[C@@H](Cc1c[nH]c2ccccc12)C(=O)OCC
- inhibition [1]: 1.56%
- inhibition [2]: 1.89%
- inhibition [3]: 3.35%

Compound: COc1ccc(CCNCCCCCNCCc2ccc(Cl)cc2)cc1OC
- inhibition [1]: 7.58%
- inhibition [2]: 6.09%
- inhibition [3]: 6.63%

Compound: CCCN(CCC)C(=O)c1cc(-c2cccc(C)c2)nc2ccccc12
- inhibition [1]: 2.62%
- inhibition [2]: 0.69%
- inhibition [3]: -1.61%

Compound: N=C(N)NN=Cc1ccccc1OCc1ccccc1Cl
- inhibition [1]: -0.49%
- inhibition [2]: 2.44%
- inhibition [3]: 0.38%

Compound: CC[C@H](C)CNC(=O)c1cncc(-c2cccc(CN(C)C3CCN(C)CC3)c2)c1
- inhibition [1]: 2.22%
- inhibition [2]: 2.75%
- inhibition [3]: 3.37%

Compound: COc1csc2cc(Br)ccc12
- inhibition [1]: 1.01%
- inhibition [2]: 1.16%
- inhibition [3]: 0.18%

Compound: O=C(c1ccc([N+](=O)[O-])o1)N1CCC(c2cn(Cc3cccc(F)c3)c3ccccc23)CC1
- inhibition [1]: 50.1%
- inhibition [2]: 50.9%
- inhibition [3]: 10.2%

Compound: CC(=O)Nc1ccc(OCCCCN(Cc2ccccc2C(F)(F)F)c2ccc(C#N)c(C(F)(F)F)c2)c(Cl)c1
- inhibition [1]: 4.39%
- inhibition [2]: 4.65%
- inhibition [3]: 4.57%

Compound: CCCCCCCCn1c2c(c(=N)c3c1CCC3)CCCC2
- inhibition [1]: 94.4%
- inhibition [2]: 95.9%
- inhibition [3]: 92.6%

Compound: CC(C)N(CC(=O)c1ccc(O)c(C(=O)O)c1)Cc1ccccc1
- inhibition [1]: 3.53%
- inhibition [2]: 3.51%
- inhibition [3]: 1.67%

Compound: COc1ccc(Nc2nccc(NCC(O)c3ccc(C(F)(F)F)cc3)n2)cc1 (configuration not stated)
- inhibition [1]: 2.9%
- inhibition [2]: 5.27%
- inhibition [3]: 2.61%

Compound: Cc1cc(Br)cnc1CCCCNc1cc(=O)c2ccccc2[nH]1
- inhibition [1]: 4.59%
- inhibition [2]: 6.14%
- inhibition [3]: 4.81%

Compound: CCCCCNc1nc2nc(N)nc(N)c2nc1-c1ccccc1
- inhibition [1]: 7.52%
- inhibition [2]: 9.23%
- inhibition [3]: 0.23%

Compound: COc1ccc2nccc([C@@H](O)CN3CCC(NCc4ccc5cccc(O)c5n4)CC3)c2c1
- inhibition [1]: 7.73%
- inhibition [2]: 7.94%
- inhibition [3]: 3.46%

Compound: Cc1cccc(Nc2nc(NCCCCN)nc3cc[nH]c(=O)c23)c1
- inhibition [1]: 6.92%
- inhibition [2]: 6.97%
- inhibition [3]: 4.49%

Compound: COc1ccc(CN(C)CC(O)COc2ccc(NC(=O)c3cccc4c(=O)c5cccc(OC)c5[nH]c34)cc2)cc1OC (configuration not stated)
- inhibition [1]: 7.62%
- inhibition [2]: 3.04%
- inhibition [3]: 3.9%

Compound: Cc1cnc(C(=O)Nc2ccc3c(c2)CCCN(Cc2c[nH]c4cnccc24)C3)cn1
- inhibition [1]: 11.1%
- inhibition [2]: 11.4%
- inhibition [3]: 9.32%

Compound: O=C(Nc1cccc(-c2cccc(-c3nc4ccccc4[nH]3)c2)c1)NC1CC1c1ccccc1 (configuration not stated)
- inhibition [1]: 6.53% and 2.58%
- inhibition [2]: 5.02% and 2.99%
- inhibition [3]: 5.79% and 7.12%

Compound: CN(c1ccccc1C(=O)Nc1cc(Cl)ccc1Oc1ccccc1)S(=O)(=O)c1ccccc1
- inhibition [1]: 5.06%
- inhibition [2]: 4.53%
- inhibition [3]: 3.66%

Compound: Cc1ccc(S(=O)(=O)NC2CCN(CCNC(=O)Nc3cc(C)nc4ccccc34)C2)cc1 (configuration not stated)
- inhibition [1]: 4.78%
- inhibition [2]: 4.12%
- inhibition [3]: 0.31%

Compound: COc1cc2ccccc2c(CNCCCCCCNCc2c(OC)c(OC)cc3ccccc23)c1OC
- inhibition [1]: 4.39%
- inhibition [2]: 3.44%
- inhibition [3]: 1.23%

Compound: COc1ccc(-c2cccc(NC(=O)c3ccc(C#N)cc3)c2)cc1CN(C)CCN(C)C
- inhibition [1]: 2.8%
- inhibition [2]: 2.9%
- inhibition [3]: 0.41%

Compound: Cc1ccc2c(=NN=Cc3ccc(N(C)C)cc3)cc(C)[nH]c2c1
- inhibition [1]: 1.24%
- inhibition [2]: 2.71%
- inhibition [3]: -5.38%

Compound: CCNC(=O)Nc1ccc(-c2cnc(N)c(-c3nc4ccc(OC)cc4[nH]3)c2)cc1
- inhibition [1]: 3.5%
- inhibition [2]: 4.42%
- inhibition [3]: 3.1%

Compound: NC1=NC(c2ccccc2)N(c2ccccc2)C(N)=N1 (configuration not stated)
- inhibition [1]: 1.99%
- inhibition [2]: -4.07%
- inhibition [3]: -0.58%

Compound: COc1ccc2nccc(CCN3CC(O)C(CNCc4ccc5c(n4)NC(=O)CS5)C3)c2n1 (configuration not stated)
- inhibition [1]: 3.43%
- inhibition [2]: 3.49%
- inhibition [3]: 4.07%
